# Assay results as given in ChEMBL document CHEMBL5308504, “Tm Shift (DSF) assay results for EUbOPEN Chemogenomics Library” (2023).
# Target: Bromodomain-containing protein 4 (Homo sapiens) (UniProt O60885)
# Settings: Compound concentration 20.0 uM, Protein concentration 2.0 uM, Result type QC Liability
row,SMILES,ΔTm
1,C=CC(=O)Nc1cccc(C(=O)Nc2ccc(Nc3cc(-c4c(-c5ccc(F)cc5)nc(SC)n4C)ccn3)cc2)c1,-0.7 °C
2,COc1c(OCCCN2CCOCC2)ccc2c1N=C(NC(=O)c1cnc(N)nc1)N1CCN=C21,-0.74 °C
3,Clc1ccccc1C(c1ccccc1)(c1ccccc1)n1ccnc1,-5.6 °C
4,Cc1cccc(-c2nn3c(c2-c2ccnc4ccc(C(N)=O)cc24)CCC3)n1,-2.31 °C
5,C[C@H](NC(=O)c1cc(Cl)ccc1Oc1ccc(F)cc1)c1ccc(C(=O)O)cc1,-0.23 °C
6,CC1CN(CC(=O)N2CC(C)(C)c3nc(CO)c(Cc4ccc(F)cc4)cc32)C(CN2CCOCC2C)CN1 (centres undefined),-2.32 °C
7,N=C(N)NCCC[C@H](NC(=O)C(c1ccccc1)c1ccccc1)C(=O)NCc1ccc(CNC(N)=O)cc1,0.06 °C
8,CC(=O)N1CCC(c2ccc(C(=O)NC(=N)N)cc2C(F)(F)F)CC1,-0.62 °C
9,CC(C)(C)c1cc(NC(=O)c2csc(Nc3ccccn3)n2)no1,1.16 °C
10,CN[C@@H](C)C(=O)N[C@H](C(=O)N1CCC[C@H]1C(=O)N[C@@H]1CCCc2ccccc21)C1CCCCC1,-2.83 °C
11,CCn1ccc(Nc2ncc3c(n2)-c2c(nn(C)c2-c2ccc(-c4cnn(C)c4)cc2Cl)CC3)n1,-1.73 °C
12,O=C(Nc1ccc(N2CCC(C(=O)N3CCOCC3)CC2)cc1)c1cnc(Oc2ccccc2)nc1,-0.8 °C
13,O=C(Nc1ccccc1C(=O)O)c1cc(S(=O)(=O)c2ccccc2)ccc1Cl,2.09 °C
14,Cn1cc(C(=O)O)c2ccc(N3CCC(OCc4c(-c5c(Cl)cccc5Cl)noc4C4CC4)CC3)cc21,-1.74 °C
